Measured values: the supplement of paper PMC8975748
Counter-ions that a name gives are not always drawn.

The compounds below were run on Saccharomyces cerevisiae BY4741 SeMeCo community (assay: z-score of subpopulation abundance vs DMSO median, subpopulation auxotrophic for HLUM; higher = larger share of this subpopulation than in DMSO controls). Details: 10 µM; 24 h; SM minimal medium; subpopulation (auxotrophy): HLUM.
Description: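 Fluorescent four-plasmid SeMeCo (self-establishing metabolically cooperating S. cerevisiae BY4741 community; plasmids pH-mRuby2, pL-mWasabi, pU-eCFP, pM-TagRFP657) was grown 24 h in minimal SM medium with each Selleck FDA-approved drug at 10 µM in 384-well plates. Cells were fixed and imaged by high-content confocal microscopy. For each auxotrophic subpopulation (and the prototroph), a z-score gives the deviation from the DMSO vehicle-control population median.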

SMILES | z-score of subpopulation abundance
COc1ccc(C=O)cc1 [p-Anisaldehyde] | -0.16
O=C(O[C@H]1C[C@H]2CC[C@@H](C1)[N+]21CCCC1)C(O)(c1ccccc1)c1ccccc1 [Trospium chloride] | -0.2
CN1c2ccccc2C(NCCCCCCC(=O)O)c2ccc(Cl)cc2S1(=O)=O (centres undefined) [Tianeptine sodium] | 0.87
COc1ccc2c(c1)[C@]13CCCC[C@@H]1[C@H](C2)N(C)CC3 [Dextromethorphan hydrobromide hydrate] | -0.5
CC(C)N(CCC(C(N)=O)(c1ccccc1)c1ccccn1)C(C)C (centres undefined) [Disopyramide] | 0.82
N[C@@H]1C[C@H]1c1ccccc1 [Tranylcypromine (2-PCPA) HCl] | 0.28
CN1[C@@H]2C[C@@H](OC(=O)[C@H](CO)c3ccccc3)C[C@H]1[C@@H]1O[C@@H]12 [Scopolamine HBr trihydrate] | -0.22
C=CCN1C[C@H](C(=O)N(CCCN(C)C)C(=O)NCC)C[C@@H]2c3cccc4[nH]cc(c34)C[C@H]21 [Cabergoline] | 0.78
CCOC(=O)Nc1ccc(NCc2ccc(F)cc2)cc1N [Retigabine 2HCl] | -0.39
C=C[C@H]1CN2CC[C@H]1C[C@H]2[C@H](O)c1ccnc2ccccc12 [Cinchonidine] | 0.1
CC[C@@]1(O)C(=O)OCc2c1cc1n(c2=O)Cc2cc3ccccc3nc2-1 [Camptothecin] | -0.44
CCN(C)C(=O)Oc1cccc([C@H](C)N(C)C)c1 [Rivastigmine] | -0.15
C[CH2][Hg][S]c1ccccc1C(=O)[O-].[Na+] [Thimerosal] | 63.5
Oc1cc(Cl)ccc1Oc1ccc(Cl)cc1Cl [Triclosan] | 2.06
CN1[C@@H]2CC[C@H]1C[C@@H](OC(=O)[C@H](CO)c1ccccc1)C2 [Hyoscyamine] | 0.62
COC(=O)C1=CCCN(C)C1 [Arecoline HBr] | -0.09
O=C(O[C@H]1C[N+]2(CCCOc3ccccc3)CCC1CC2)C(O)(c1cccs1)c1cccs1 [Aclidinium Bromide] | -0.18

SMILES | z-score of subpopulation abundance
CCN(CC)CCOC(=O)C(O)(c1ccccc1)c1ccccc1 [Benactyzine hydrochloride] | 1.13
CC(NC(C)(C)C)C(=O)c1cccc(Cl)c1 (centres undefined) [Amfebutamone (Bupropion) HCl] | 0.09
CN[C@@H]1[C@@H](O)[C@@H](O[C@@H]2[C@@H](O)[C@H](O[C@H]3O[C@H]([C@@H](C)O)[C@@H](O)[C@H](O)[C@H]3N)[C@@H](N)C[C@H]2N)OC[C@]1(C)O [Geneticin (G418 Sulfate)] | -0.56
O=c1cccc2n1C[C@@H]1CNC[C@H]2C1 [Cytisine] | -0.32
CC[C@@H](C(N)=O)N1CCCC1=O [Levetiracetam] | -0.38
CN(C)C(=O)Oc1ccc[n+](C)c1 [Pyridostigmine Bromide] | -1.14
COc1ccc(C(CN(C)C)C2(O)CCCCC2)cc1 (centres undefined) [Venlafaxine] | -0.12
COc1ccc2c3c([nH]c2c1)C(C)=NCC3 [Harmaline] | -1.92
C[C@@H]1O[C@@H](O[C@H]2C[C@@H](O)[C@]3(CO)[C@H]4[C@H](O)C[C@]5(C)[C@@H](C6=CC(=O)OC6)CC[C@]5(O)[C@@H]4CC[C@]3(O)C2)[C@H](O)[C@H](O)[C@H]1O [Ouabain] | -0.91
Nc1nc(N)nc(NC2CC2)n1 [Cyromazine] | 1.21
Cc1cc(O)ccc1Cl [Chlorocresol] | -0.16
NCC(O)c1ccc(O)cc1 (racemic) [(+,-)-Octopamine HCl] | -0.38
COc1ccc2[nH]cc(CCN)c2c1 [5-Methoxytryptamine] | 0.69
O=[N+]([O-])C(Br)(CO)CO [Bronopol] | 0.53
CN(C)[C@@H]1C(=O)C(C(N)=O)=C(O)[C@@]2(O)C(=O)C3=C(O)c4c(O)cccc4[C@@](C)(O)[C@H]3[C@H](O)[C@@H]12 [Oxytetracycline Dihydrate] | -0.3
CCN(C)C(=O)Oc1cccc([C@H](C)N(C)C)c1 [Rivastigmine Tartrate] | -0.16
CC(C)(O)C(Cl)(Cl)Cl [Chlorobutanol] | -0.06
